Measurements taken from PubChem BioAssay (EPA / NIEHS).
The source made the active and inactive calls. How the source made its calls: active means hit-call score of the fitted dose curve at least 0.9, where 1 is the maximum; inactive means score below 0.9.

Tests used:
[1] = CEETOX_H295R_PROG: CeeTox H295R High-throughput Steroidogenesis Assay for Progesterone (PROG) (AID 2283442); details: actives raise or lower the signal;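 on AC50: human H295R adrenal cells primed with 10 µM forskolin before dosing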
Outline: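 Measured analyte is progesterone secreted by H295R cells at 48 h of chemical treatment, following 10 uM forskolin priming. Quantitation used HPLC-MS/MS against a 7-point standard curve; cytotoxicity was checked by MTT absorbance.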

[2] = read-out: Tumor necrosis factor receptor superfamily member 6 (Homo sapiens) (UniProt P25445); assay: LTEA_HepaRG_FAS: Life Technologies and Expression Analysis (LTEA) Assay for Fas cell surface death receptor (FAS) using HepaRG (AID 2283447); details: mRNA level, 48 h; actives raise or lower the signal
Outline: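 Differentiated human HepaRG cells, pre-cultured 48 h, were exposed in duplicate for 48 h to 8-point half-log concentrations (top 100 uM, 0.5% DMSO) in serum-free induction medium; FAS mRNA measured by qRT-PCR, normalized to ACTB/GAPDH/POLR2A, bidirectional fit versus DMSO.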

[3] = read-out: Fatty acid synthase (Homo sapiens) (UniProt P49327); assay: LTEA_HepaRG_FASN: Life Technologies and Expression Analysis (LTEA) Assay for Fatty Acid Synthase (FASN) using HepaRG (AID 2283448); details: mRNA level, 48 h; actives raise or lower the signal
Outline: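 Differentiated human HepaRG cells were exposed for 48 h in serum-free induction medium to eight half-log concentrations up to 100 uM in 0.5% DMSO, in duplicate. FASN mRNA was quantified by TaqMan qRT-PCR, normalized to ACTB/GAPDH/POLR2A, and fitted bidirectionally against DMSO.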

[4] = read-out: Cyclin Dependent Kinase Inhibitor 1A (CDKN1A), CDKN1A (gene 1026); assay: LTEA_HepaRG_CDKN1A: Life Technologies and Expression Analysis (LTEA) Assay for Cyclin Dependent Kinase Inhibitor 1A (CDKN1A) using HepaRG (AID 2283450); details: mRNA level, 48 h; actives raise or lower the signal
Outline: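 Gain or loss of CDKN1A transcript is scored by bidirectional fitting against 0.5% DMSO vehicle. Human HepaRG cultures receive chemicals for 48 h across an 8-point series peaking at 100 uM; expression comes from qRT-PCR.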

[5] = read-out: Cyclin D1 (CCND1), CCND1 (gene 595); assay: LTEA_HepaRG_CCND1: Life Technologies and Expression Analysis (LTEA) Assay for Cyclin D1 (CCND1) using HepaRG (AID 2283451); details: mRNA level, 48 h; actives raise or lower the signal;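 on AC50: TaqMan qRT-PCR transcript level normalised to ACTB GAPDH and POLR2A housekeeping genes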
Outline: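 Expression change is measured by qRT-PCR in HepaRG cells after 48 h treatment across eight concentrations topping at 100 uM, with duplicate wells and DMSO (0.5%) serving as baseline for bidirectional fitting.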

[6] = read-out: flavin-containing dimethylaniline monooxygenases 3 (FMO3), FMO3 (gene 2328); assay: LTEA_HepaRG_FMO3: Life Technologies and Expression Analysis (LTEA) Assay for flavin-containing dimethylaniline monooxygenases 3 (FMO3) using HepaRG (AID 2283453); details: mRNA level, 48 h; actives raise or lower the signal;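 on AC50: FMO3 transcript by TaqMan qRT-PCR normalized to ACTB GAPDH and POLR2A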
Outline: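 HepaRG, 48 h exposure, 8-pt half-log series from 100 uM, 0.5% DMSO vehicle, duplicates; FMO3 transcript by Fluidigm TaqMan qRT-PCR, housekeeping-normalized; gain/loss fit vs DMSO.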

[7] = read-out: Cytochrome P450 (CYP1A1), CYP1A1 (gene 1543); assay: LTEA_HepaRG_CYP1A1: Life Technologies and Expression Analysis (LTEA) Assay for Cytochrome P450 (CYP1A1) using HepaRG (AID 2283454); details: mRNA level, 48 h; actives raise or lower the signal
Outline: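 Using HepaRG cultures with 0.5% DMSO as vehicle, eight-concentration exposures (max 100 uM) lasted 48 h. Transcript levels were measured by TaqMan qRT-PCR and normalized to ACTB, GAPDH and POLR2A.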

[8] = read-out: CFLAR gene, CFLAR (gene 8837); assay: LTEA_HepaRG_CFLAR: Life Technologies and Expression Analysis (LTEA) Assay for CFLAR gene using HepaRG (AID 2283455); details: mRNA level, 48 h; actives raise or lower the signal
Outline: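 HepaRG cells were plated for 48 h, switched to serum-free induction medium, then exposed in duplicate for 48 h to 8 concentrations (top 100 uM, half-log steps, 0.5% DMSO). CFLAR mRNA was measured by qRT-PCR, normalized to ACTB, GAPDH and POLR2A.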

[9] = read-out: Forkhead box O3 (FOXO3), FOXO3 (gene 2309); assay: LTEA_HepaRG_FOXO3: Life Technologies and Expression Analysis (LTEA) Assay for Forkhead box O3 (FOXO3) using HepaRG (AID 2283459); details: mRNA level, 48 h; actives raise or lower the signal
Outline: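 Differentiated human HepaRG cells in serum-free induction medium were exposed in duplicate for 48 h to eight half-log concentrations up to 100 uM in 0.5% DMSO. FOXO3 mRNA was quantified by qRT-PCR, normalized to ACTB, GAPDH and POLR2A, with bidirectional fitting versus DMSO.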

[10] = read-out: ABC Transporter (ABCB1), ABCB1 (gene 5243); assay: LTEA_HepaRG_ABCB1: Life Technologies and Expression Analysis (LTEA) Assay for ABC Transporter (ABCB1) using HepaRG (AID 2283460); details: mRNA level, 48 h; actives raise or lower the signal
Outline: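 Differentiated human HepaRG cells, plated 48 h then switched to serum-free induction medium, were exposed in duplicate to eight half-log concentrations up to 100 uM in 0.5% DMSO for 48 h. ABCB1 mRNA was measured by TaqMan qRT-PCR, normalized to ACTB/GAPDH/POLR2A.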

[11] = read-out: growth arrest and DNA damage 45 (GADD45B), GADD45B (gene 4616); assay: LTEA_HepaRG_GADD45B: Life Technologies and Expression Analysis (LTEA) Assay for growth arrest and DNA damage 45 (GADD45B) using HepaRG (AID 2283461); details: mRNA level, 48 h; actives raise or lower the signal
Outline: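 Human HepaRG monolayers receive chemicals for 48 h at eight half-log concentrations, highest 100 uM, in 0.5% DMSO. Expression is measured by TaqMan qRT-PCR and normalized to ACTB, GAPDH and POLR2A.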

[12] = read-out: ABC Transporter (ABCC3), ABCC3 (gene 8714); assay: LTEA_HepaRG_ABCC3: Life Technologies and Expression Analysis (LTEA) Assay for ABC Transporter (ABCC3) using HepaRG (AID 2283462); details: mRNA level, 48 h; actives raise or lower the signal
Outline: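 Transcriptional change of ABCC3 in HepaRG after 48 h treatment, determined by qRT-PCR normalized to endogenous controls. Concentrations spanned eight half-log steps to 100 uM in 0.5% DMSO.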

[13] = read-out: ABC Transporter (ABCB11), ABCB11 (gene 8647); assay: LTEA_HepaRG_ABCB11: Life Technologies and Expression Analysis (LTEA) Assay for ABC Transporter (ABCB11) using HepaRG (AID 2283463); details: mRNA level, 48 h; actives raise or lower the signal
Outline: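 Differentiated human HepaRG cells were exposed for 48 h in serum-free induction medium to eight half-log concentrations up to 100 uM in 0.5% DMSO. ABCB11 mRNA was quantified by qRT-PCR, normalized to ACTB, GAPDH and POLR2A, and fitted bidirectionally versus DMSO.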

[14] = read-out: ABC Transporter (ABCC2), ABCC2 (gene 1244); assay: LTEA_HepaRG_ABCC2: Life Technologies and Expression Analysis (LTEA) Assay for ABC Transporter (ABCC2) using HepaRG (AID 2283464); details: mRNA level, 48 h; actives raise or lower the signal
Outline: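 After plating and 48 h culture, HepaRG medium is replaced with serum-free induction medium and chemicals are added (8 concentrations, max 100 uM, 0.5% DMSO) for 48 h. Total RNA then undergoes qRT-PCR for ABCC2 with housekeeping normalization.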

[15] = read-out: Cyclin D2 (CCND2), CCND2 (gene 894); assay: LTEA_HepaRG_CCND2: Life Technologies and Expression Analysis (LTEA) Assay for Cyclin D2 (CCND2) using HepaRG (AID 2283449); details: mRNA level, 48 h; actives raise or lower the signal;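 further: CCND2 transcript measured by TaqMan qRT-PCR and normalised to three housekeeping genes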
Outline: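 Differentiated human HepaRG cells were exposed for 48 h in serum-free induction medium to eight half-log concentrations topping at 100 uM (0.5% DMSO vehicle). CCND2 mRNA was quantified by TaqMan qRT-PCR, normalised to ACTB, GAPDH and POLR2A, and fitted bidirectionally against DMSO.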

[16] = CEETOX_H295R_TESTO: CeeTox H295R High-throughput Steroidogenesis Assay for Testosterone (TESTO) (AID 2283457); details: actives raise or lower the signal;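 on AC50: cells exposed to chemicals for 48 h before medium collection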
Outline: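 Steroidogenesis in H295R cells following OECD 456 with minor changes; 48 h exposure. Medium testosterone by HPLC-MS/MS, DMSO as baseline, with MTT viability run in parallel.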

[17] = read-out: growth arrest and DNA damage 45 (GADD45A), GADD45A (gene 1647); assay: LTEA_HepaRG_GADD45A: Life Technologies and Expression Analysis (LTEA) Assay for growth arrest and DNA damage 45 (GADD45A) using HepaRG (AID 2283458); details: mRNA level, 48 h; actives raise or lower the signal
Outline: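 Differentiated HepaRG cells were exposed in duplicate for 48 h in serum-free induction medium to 8-point half-log concentrations up to 100 uM in 0.5% DMSO. GADD45A mRNA was measured by TaqMan qRT-PCR, normalized to ACTB, GAPDH and POLR2A, with bidirectional fitting versus DMSO.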

[18] = CEETOX_H295R_ESTRONE: CeeTox H295R High-throughput Steroidogenesis Assay for Estrone (AID 2283441); details: actives raise or lower the signal;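 further: estrone secreted into medium measured by LC-MS/MS after dansyl derivatization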
Outline: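 H295R cells; 48 h forskolin (10 uM) prestimulation; 48 h compound exposure, 0.1% DMSO final. Medium estrone: MTBE extraction, dansyl derivatization, HPLC-MS/MS. Bidirectional fit vs DMSO.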

[19] = read-out: catalase (CAT), CAT (gene 847); assay: LTEA_HepaRG_CAT: Life Technologies and Expression Analysis (LTEA) Assay for catalase (CAT) using HepaRG (AID 2283452); details: mRNA level, 48 h; actives raise or lower the signal
Outline: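 Differentiated HepaRG cells in serum-free induction medium were dosed 48 h in duplicate, eight half-log concentrations from 100 uM in 0.5% DMSO. Transcript measured by TaqMan qRT-PCR, normalised to ACTB/GAPDH/POLR2A, fitted bidirectionally against DMSO.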

[20] = read-out: Forkhead box O1 (FOXO1), FOXO1 (gene 2308); assay: LTEA_HepaRG_FOXO1: Life Technologies and Expression Analysis (LTEA) Assay for Forkhead box O1 (FOXO1) using HepaRG (AID 2283456); details: mRNA level, 48 h; actives raise or lower the signal
Outline: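 Differentiated human HepaRG cells in serum-free induction medium were exposed in duplicate for 48 h to eight half-log concentrations (top 100 uM, 0.5% DMSO). FOXO1 mRNA was measured by TaqMan qRT-PCR, normalised to ACTB, GAPDH and POLR2A, and fitted bidirectionally against DMSO.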

Measured: AC50

Fatty acid synthase (Homo sapiens), sequence (P49327 whole entry, looked up): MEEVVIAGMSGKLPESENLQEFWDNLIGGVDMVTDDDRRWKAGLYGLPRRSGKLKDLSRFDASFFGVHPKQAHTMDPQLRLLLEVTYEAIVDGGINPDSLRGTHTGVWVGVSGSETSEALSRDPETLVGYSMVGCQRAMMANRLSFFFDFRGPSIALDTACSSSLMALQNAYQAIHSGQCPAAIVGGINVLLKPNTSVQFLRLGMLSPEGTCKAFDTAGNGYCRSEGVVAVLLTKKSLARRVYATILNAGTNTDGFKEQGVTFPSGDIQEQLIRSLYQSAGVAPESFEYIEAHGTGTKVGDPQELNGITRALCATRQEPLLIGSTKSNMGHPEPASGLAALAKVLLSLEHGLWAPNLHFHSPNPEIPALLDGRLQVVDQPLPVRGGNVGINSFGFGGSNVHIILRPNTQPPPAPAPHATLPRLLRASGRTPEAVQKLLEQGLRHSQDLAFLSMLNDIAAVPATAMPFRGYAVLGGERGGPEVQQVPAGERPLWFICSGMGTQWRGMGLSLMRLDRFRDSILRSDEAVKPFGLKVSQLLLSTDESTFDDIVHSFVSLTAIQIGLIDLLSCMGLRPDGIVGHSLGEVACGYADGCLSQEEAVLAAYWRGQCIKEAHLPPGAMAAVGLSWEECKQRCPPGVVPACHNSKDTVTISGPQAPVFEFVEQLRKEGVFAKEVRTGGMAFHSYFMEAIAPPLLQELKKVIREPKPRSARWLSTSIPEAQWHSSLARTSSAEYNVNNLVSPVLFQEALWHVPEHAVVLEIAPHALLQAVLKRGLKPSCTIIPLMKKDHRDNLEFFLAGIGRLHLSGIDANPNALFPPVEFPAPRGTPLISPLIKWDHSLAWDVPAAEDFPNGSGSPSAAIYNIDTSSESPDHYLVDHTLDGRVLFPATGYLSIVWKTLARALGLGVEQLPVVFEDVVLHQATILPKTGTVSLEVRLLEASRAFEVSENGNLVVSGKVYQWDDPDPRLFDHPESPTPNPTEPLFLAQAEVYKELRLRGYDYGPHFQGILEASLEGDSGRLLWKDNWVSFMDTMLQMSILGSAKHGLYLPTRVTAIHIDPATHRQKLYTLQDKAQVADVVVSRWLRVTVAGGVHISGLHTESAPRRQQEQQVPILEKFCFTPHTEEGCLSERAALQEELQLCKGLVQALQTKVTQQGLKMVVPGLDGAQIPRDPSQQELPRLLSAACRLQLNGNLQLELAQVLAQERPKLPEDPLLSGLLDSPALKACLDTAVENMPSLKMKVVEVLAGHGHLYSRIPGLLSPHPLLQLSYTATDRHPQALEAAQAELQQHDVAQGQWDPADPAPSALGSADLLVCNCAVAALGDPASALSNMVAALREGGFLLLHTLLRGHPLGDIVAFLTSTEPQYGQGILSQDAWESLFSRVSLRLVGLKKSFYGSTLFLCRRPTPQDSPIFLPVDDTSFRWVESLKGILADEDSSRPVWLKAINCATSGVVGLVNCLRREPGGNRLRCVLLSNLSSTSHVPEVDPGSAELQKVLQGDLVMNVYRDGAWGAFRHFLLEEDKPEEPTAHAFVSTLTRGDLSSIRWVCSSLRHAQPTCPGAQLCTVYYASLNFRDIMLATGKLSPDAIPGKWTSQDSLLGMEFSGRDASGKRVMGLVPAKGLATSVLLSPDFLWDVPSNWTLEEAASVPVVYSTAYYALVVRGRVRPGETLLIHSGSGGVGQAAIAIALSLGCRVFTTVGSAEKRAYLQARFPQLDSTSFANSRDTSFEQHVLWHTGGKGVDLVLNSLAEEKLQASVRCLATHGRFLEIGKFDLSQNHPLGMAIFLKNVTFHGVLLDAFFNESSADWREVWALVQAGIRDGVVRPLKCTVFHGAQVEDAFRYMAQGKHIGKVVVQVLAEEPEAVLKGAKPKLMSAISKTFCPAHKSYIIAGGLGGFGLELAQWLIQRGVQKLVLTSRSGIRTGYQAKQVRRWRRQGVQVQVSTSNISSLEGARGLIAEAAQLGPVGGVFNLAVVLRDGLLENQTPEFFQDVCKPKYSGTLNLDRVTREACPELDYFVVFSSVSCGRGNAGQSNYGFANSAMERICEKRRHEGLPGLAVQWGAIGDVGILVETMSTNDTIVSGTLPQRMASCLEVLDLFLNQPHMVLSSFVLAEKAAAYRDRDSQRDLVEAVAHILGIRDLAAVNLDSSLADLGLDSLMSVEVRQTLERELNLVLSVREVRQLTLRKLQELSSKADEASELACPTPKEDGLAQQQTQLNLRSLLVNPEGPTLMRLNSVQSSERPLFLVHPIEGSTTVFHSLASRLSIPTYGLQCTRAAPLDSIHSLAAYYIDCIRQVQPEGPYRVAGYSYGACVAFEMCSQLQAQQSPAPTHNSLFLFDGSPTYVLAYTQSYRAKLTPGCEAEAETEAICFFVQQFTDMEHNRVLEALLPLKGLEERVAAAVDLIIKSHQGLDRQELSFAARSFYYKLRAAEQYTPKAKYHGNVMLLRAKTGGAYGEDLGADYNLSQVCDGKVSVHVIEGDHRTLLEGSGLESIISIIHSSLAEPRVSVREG

c1ccc(Nc2ccccc2)cc1
not listed: [15] | [16] | [17] | [18] | [19] | [20]
inactive: all other assays above

CCCCOCCOCCOCc1cc2c(cc1CCC)OCO2
active: [7] 12.9 µM | [10] 4.01 µM | [14] 7.48 µM
not listed: [3] | [18] | [19] | [20]
inactive: all other assays above

CCCCCOC(=O)COc1cc(N2C(=O)C3=C(CCCC3)C2=O)c(F)cc1Cl
active: [7] 0.00329 µM
not listed: [3] | [16] | [17] | [20]
inactive: all other assays above

CCOC(=O)C(C)Oc1ccc(Oc2cnc3cc(Cl)ccc3n2)cc1 (stereo unspecified)
active: [6] 14 µM | [7] 18.5 µM | [13] 1.93 µM
not listed: [3] | [16] | [18] | [20]
inactive: all other assays above

c1ccc2[nH]c(-c3cscn3)nc2c1
active: [1] 59 µM | [7] 18.9 µM
not listed: [3] | [17] | [19]
inactive: all other assays above

CCOC(=O)c1ccc(O)cc1
active: [1] 36.5 µM
not listed: [3] | [16] | [17] | [19] | [20]
inactive: all other assays above

CC1(C)C(C=C(Cl)Cl)C1C(=O)OCc1cccc(Oc2ccccc2)c1 (stereo unspecified)
active: [1] 11.5 µM | [7] 35.9 µM
not listed: [16] | [17] | [18] | [19] | [20]
inactive: all other assays above

CCCN(CCC)C(=O)SCC
not listed: [3] | [19] | [20]
inactive: all other assays above

C#CCOC(=O)[C@@H](C)Oc1ccc(Oc2ncc(Cl)cc2F)cc1
active: [1] 9.01 µM | [7] 33 µM | [13] 5.03 µM
not listed: [3] | [15] | [16] | [17] | [19] | [20]
inactive: all other assays above

C=CCOC(Cn1ccnc1)c1ccc(Cl)cc1Cl (stereo unspecified)
active: [1] 0.296 µM | [2] 68.9 µM | [4] 28.6 µM | [5] 90.5 µM | [6] 35.3 µM | [7] 12.1 µM | [8] 79.2 µM | [11] 91.3 µM | [12] 35.5 µM | [14] 37.9 µM
inactive: [15] | [9] | [10]

C#C[C@]1(O)CC[C@H]2[C@@H]3CCC4=CC(=O)CC[C@@H]4[C@H]3CC[C@@]21CC
active: [10] 0.156 µM | [13] 0.0365 µM
not listed: [3] | [16] | [18] | [19]
inactive: all other assays above

CN(C)C(=O)Nc1ccc(Cl)c(Cl)c1
active: [5] 50 µM | [6] 50 µM | [7] 27 µM | [16] 28.1 µM | [9] 22.2 µM | [11] 66.5 µM | [13] 50 µM
not listed: [3] | [17] | [18] | [19] | [20]
inactive: all other assays above

CC(=O)S[C@@H]1CC2=CC(=O)CC[C@]2(C)[C@H]2CC[C@@]3(C)[C@@H](CC[C@@]34CCC(=O)O4)[C@H]12
active: [6] 60.3 µM | [16] 0.828 µM | [13] 67 µM
not listed: [3] | [17] | [19]
inactive: all other assays above
